Data from PubChem BioAssay (NCI).
About 83,000 compounds went through this panel and 20% of them were active in at least one assay; those are over-represented in the sample as a whole.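 Plates (96-well) were seeded with cells, treated with compound at one concentration, and incubated for 48 hours before percent growth was determined.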 A number with no mark means an inactive call. Activity calls are given as the source filed them. The calls were made as follows: active = growth percent below 10; inactive = the rest.

Tests used:
Test in all cases: NCI-60 one-dose screen, 48 h (100 = growth as untreated, 0 = no growth, -100 = all killed)
HCT-15 colon = conditions: 10 µM unless noted
HT29 colon = conditions: 10 µM unless noted
SNB-75 CNS = conditions: 10 µM unless noted
SNB-19 CNS = conditions: 10 µM unless noted
U251 CNS = conditions: 10 µM unless noted
PC-3 prostate = conditions: 10 µM unless noted
SK-MEL-5 melanoma = conditions: 10 µM unless noted
UACC-62 melanoma = conditions: 10 µM unless noted
LOX IMVI melanoma = conditions: 10 µM
SK-MEL-28 melanoma = conditions: 10 µM unless noted

For `Cc1ccc(S(=O)(=O)NC(=O)NCCSSCCNC(=O)NS(=O)(=O)c2ccc(C)cc2)cc1`, which growth (HCT-15 colon) is on record?
The growth was 96.7%.

And the growth (HT29 colon)?
The growth was 108%.

And the growth (SNB-75 CNS)?
Its growth is 85.5%.

What about the growth (SNB-19 CNS) of the same molecule?
Its growth is 99.4%.

What about the growth (U251 CNS) of the same molecule?
Its growth is 98.6%.

And the growth (PC-3 prostate)?
Its growth is 96.6%.

What about the growth (SK-MEL-5 melanoma) of the same molecule?
The growth was 97.8%.

And the growth (UACC-62 melanoma)?
The growth was 101%.

What about the growth (LOX IMVI melanoma) of the same molecule?
Its growth is 98.2%.

What about the growth (SK-MEL-28 melanoma) of the same molecule?
The growth was 109%.

Which growth (HCT-15 colon) does the source give for `CC(CO)(CO)C(=O)O` here?
Its growth is 100%.

And the growth (HT29 colon)?
The growth was 102%.

What about the growth (SNB-75 CNS) of the same molecule?
Its growth is 97.4%.

And the growth (SNB-19 CNS)?
The growth was 105%.

What about the growth (U251 CNS) of the same molecule?
Its growth is 102%.

And the growth (PC-3 prostate)?
Its growth is 94.9%.

And the growth (SK-MEL-5 melanoma)?
The growth was 97.3%.

What about the growth (UACC-62 melanoma) of the same molecule?
The growth was 103%.

And the growth (LOX IMVI melanoma)?
Its growth is 97.9%.

And the growth (SK-MEL-28 melanoma)?
Its growth is 110%.

Which results are given for `Cc1cc(Cc2ccccc2)c(O)c(Cc2ccccc2)c1`?
growth (HCT-15 colon): 89.8%; growth (HT29 colon): 104%; growth (SNB-75 CNS): 75.5%; growth (SNB-19 CNS): 102%; growth (U251 CNS): 86.5%; growth (PC-3 prostate): 88.3%; growth (SK-MEL-5 melanoma): 98.6%; growth (UACC-62 melanoma): 71.4%; growth (LOX IMVI melanoma): 80.7%; growth (SK-MEL-28 melanoma): 106%

What does the source list for `COC(=O)C1=C(C)C(=O)CC1`?
growth (HCT-15 colon): 121%; growth (HT29 colon): 98.3%; growth (SNB-75 CNS): 94.4%; growth (SNB-19 CNS): 104%; growth (U251 CNS): 115%; growth (PC-3 prostate): 96.2%; growth (SK-MEL-5 melanoma): 110%; growth (UACC-62 melanoma): 100%; growth (LOX IMVI melanoma): 118%; growth (SK-MEL-28 melanoma): 110%

Which growth (HCT-15 colon) does the source give for `CC(=O)/C(C)=N\OC(=O)Nc1ccccc1` here?
The growth was 103%.

What about the growth (HT29 colon) of the same molecule?
The growth was 99.4%.

And the growth (SNB-75 CNS)?
The growth was 82.7%.

And the growth (SNB-19 CNS)?
Its growth is 98%.

And the growth (U251 CNS)?
Its growth is 93%.

What about the growth (PC-3 prostate) of the same molecule?
Its growth is 97.5%.

What about the growth (SK-MEL-5 melanoma) of the same molecule?
The growth was 99.1%.

And the growth (UACC-62 melanoma)?
The growth was 107%.

And the growth (LOX IMVI melanoma)?
The growth was 94.6%.

What about the growth (SK-MEL-28 melanoma) of the same molecule?
Its growth is 112%.

Which growth (HCT-15 colon) does the source give for `COC1=C(OC)C(=O)C(SC/C=C(\C)CCCC(C)CCCC(C)CCCC(C)C)=CC1=O` (stereo not given) here?
Its growth is 17.2%.

What about the growth (HT29 colon) of the same molecule?
Its growth is 56.2%.

And the growth (SNB-75 CNS)?
Its growth is 27.8%.

What about the growth (SNB-19 CNS) of the same molecule?
The growth was 24.6%.

And the growth (U251 CNS)?
The growth was 15.4%.

What about the growth (PC-3 prostate) of the same molecule?
Its growth is 10.8%.

What about the growth (SK-MEL-5 melanoma) of the same molecule?
Its growth is -67.3% (active).

What about the growth (UACC-62 melanoma) of the same molecule?
Its growth is 26.7%.

What about the growth (LOX IMVI melanoma) of the same molecule?
Its growth is 17.2%.

And the growth (SK-MEL-28 melanoma)?
The growth was 40.8%.

For `C=CCC(OC(C)=O)c1ccc(OC)c(OC)c1` (stereo not given), which growth (HCT-15 colon) is on record?
The growth was 104%.

And the growth (HT29 colon)?
The growth was 107%.

And the growth (SNB-75 CNS)?
Its growth is 98.8%.

And the growth (SNB-19 CNS)?
The growth was 109%.

What about the growth (U251 CNS) of the same molecule?
The growth was 101%.

What about the growth (PC-3 prostate) of the same molecule?
The growth was 92.5%.

What about the growth (SK-MEL-5 melanoma) of the same molecule?
Its growth is 119%.

What about the growth (UACC-62 melanoma) of the same molecule?
The growth was 107%.

And the growth (LOX IMVI melanoma)?
The growth was 107%.

And the growth (SK-MEL-28 melanoma)?
The growth was 132%.

Which results are given for `O=C(c1ccc(Cl)cc1)N1CCCCC1`?
growth (HCT-15 colon): 98.5%; growth (HT29 colon): 101%; growth (SNB-75 CNS): 88.5%; growth (SNB-19 CNS): 93.7%; growth (U251 CNS): 94.7%; growth (PC-3 prostate): 97.8%; growth (SK-MEL-5 melanoma): 100%; growth (UACC-62 melanoma): 95%; growth (LOX IMVI melanoma): 97.6%; growth (SK-MEL-28 melanoma): 101%

How did the growth (HCT-15 colon) turn out when `Cc1cc2c3ccc(C)[n+](C)c3ccc2n1C` was run?
The growth was 104%.

What about the growth (HT29 colon) of the same molecule?
The growth was 39.9%.

What about the growth (SNB-75 CNS) of the same molecule?
The growth was 67.6%.

And the growth (SNB-19 CNS)?
The growth was 30.6%.

What about the growth (U251 CNS) of the same molecule?
Its growth is 12.4%.

What about the growth (PC-3 prostate) of the same molecule?
The growth was 8.69% (active).

What about the growth (SK-MEL-5 melanoma) of the same molecule?
The growth was 48.2%.

What about the growth (UACC-62 melanoma) of the same molecule?
The growth was 78.9%.

And the growth (LOX IMVI melanoma)?
The growth was 43.9%.

What about the growth (SK-MEL-28 melanoma) of the same molecule?
Its growth is 86%.

How did the growth (HCT-15 colon) turn out when `COc1cc(C(=O)NC(=S)NCc2ccncc2)cc(OC)c1OC` was run?
Its growth is 95.5%.

What about the growth (HT29 colon) of the same molecule?
The growth was 89.2%.

And the growth (SNB-75 CNS)?
The growth was 92.5%.

What about the growth (SNB-19 CNS) of the same molecule?
The growth was 106%.

And the growth (U251 CNS)?
Its growth is 98.7%.

And the growth (PC-3 prostate)?
Its growth is 95.9%.

And the growth (SK-MEL-5 melanoma)?
Its growth is 90.3%.

What about the growth (UACC-62 melanoma) of the same molecule?
Its growth is 99.3%.

What about the growth (LOX IMVI melanoma) of the same molecule?
Its growth is 97.7%.

What about the growth (SK-MEL-28 melanoma) of the same molecule?
Its growth is 102%.

How did the growth (HCT-15 colon) turn out when `c1ccc(Nc2ccccn2)nc1` was run?
Its growth is 95.7%.

What about the growth (HT29 colon) of the same molecule?
The growth was 100%.

What about the growth (SNB-75 CNS) of the same molecule?
Its growth is 82.3%.

And the growth (SNB-19 CNS)?
The growth was 97.5%.

And the growth (U251 CNS)?
Its growth is 91.8%.

What about the growth (PC-3 prostate) of the same molecule?
The growth was 95.9%.

And the growth (SK-MEL-5 melanoma)?
The growth was 103%.

What about the growth (UACC-62 melanoma) of the same molecule?
The growth was 94.1%.

And the growth (LOX IMVI melanoma)?
Its growth is 95.7%.

And the growth (SK-MEL-28 melanoma)?
The growth was 118%.

Which growth (HCT-15 colon) does the source give for `CN(C)c1ccc(O)c2c1CC1CC3C(N(C)C)C(=O)C(C(N)=O)=C(O)C3(O)C(=O)C1=C2O` (stereo not given) here?
The growth was 25.4%.

And the growth (HT29 colon)?
The growth was 57.5%.

And the growth (SNB-75 CNS)?
The growth was 55.8%.

What about the growth (SNB-19 CNS) of the same molecule?
Its growth is 55.5%.

And the growth (U251 CNS)?
The growth was 25.7%.

And the growth (PC-3 prostate)?
Its growth is 34.6%.

What about the growth (SK-MEL-5 melanoma) of the same molecule?
The growth was 25.6%.

What about the growth (UACC-62 melanoma) of the same molecule?
The growth was 29%.

What about the growth (LOX IMVI melanoma) of the same molecule?
The growth was 29.3%.

What about the growth (SK-MEL-28 melanoma) of the same molecule?
The growth was 47.4%.

`C=C1SC(=Nc2c(C)cccc2C)N(c2nc(Cl)nc(Cl)n2)C12CCCCC2` was tested. Which growth (HCT-15 colon) did it give?
The growth was 109%.

What about the growth (HT29 colon) of the same molecule?
Its growth is 108%.

What about the growth (SNB-75 CNS) of the same molecule?
Its growth is 96.7%.

What about the growth (SNB-19 CNS) of the same molecule?
The growth was 108%.

And the growth (U251 CNS)?
The growth was 102%.

And the growth (PC-3 prostate)?
Its growth is 99.3%.

And the growth (SK-MEL-5 melanoma)?
Its growth is 84.2%.

What about the growth (UACC-62 melanoma) of the same molecule?
Its growth is 105%.

And the growth (LOX IMVI melanoma)?
The growth was 104%.

What about the growth (SK-MEL-28 melanoma) of the same molecule?
The growth was 104%.

How did the growth (HCT-15 colon) turn out when `O=c1nc(Nc2cccc(Cl)c2)oc2cc(Cl)oc(=O)c12` was run?
Its growth is 83.4%.

And the growth (HT29 colon)?
The growth was 85.5%.

What about the growth (SNB-75 CNS) of the same molecule?
The growth was 67.2%.

And the growth (SNB-19 CNS)?
Its growth is 94.3%.

What about the growth (U251 CNS) of the same molecule?
Its growth is 79.6%.

And the growth (PC-3 prostate)?
Its growth is 61.8%.

What about the growth (SK-MEL-5 melanoma) of the same molecule?
Its growth is 106%.

And the growth (UACC-62 melanoma)?
Its growth is 78.7%.

What about the growth (LOX IMVI melanoma) of the same molecule?
The growth was 73.5%.

What about the growth (SK-MEL-28 melanoma) of the same molecule?
The growth was 85.5%.

`COC(CCCl)c1ccc(Cl)cc1` (stereo not given) was tested. Which growth (HCT-15 colon) did it give?
The growth was 98.3%.

What about the growth (HT29 colon) of the same molecule?
Its growth is 93.6%.

And the growth (SNB-75 CNS)?
The growth was 84.4%.

What about the growth (SNB-19 CNS) of the same molecule?
Its growth is 110%.

And the growth (U251 CNS)?
The growth was 93.3%.

What about the growth (PC-3 prostate) of the same molecule?
The growth was 108%.

What about the growth (SK-MEL-5 melanoma) of the same molecule?
The growth was 101%.

And the growth (UACC-62 melanoma)?
The growth was 107%.

What about the growth (LOX IMVI melanoma) of the same molecule?
The growth was 101%.

What about the growth (SK-MEL-28 melanoma) of the same molecule?
Its growth is 106%.
